JMJD2A Tudor inh – JMJD2A Tudor domain (human) inhibition; Potency, µM (doses to about 114 µM), inactives show top-dose activity change, negative = inhibition, hits mostly inhibitors; AID 504339; actives 4.4% (n = 390,000); AlphaScreen JMJD2A-Tudor / H3K4me3 peptide binding; O75164; further: on the % scale 0 is the no-effect control and ±100 the full control effect; nearly all actives have a fitted effect of over 50% in size
HP1b binding inh – HP1-beta chromodomain-methylated histone interaction inhibition; AlphaScreen HP1-beta / biotin-H3K9me3 peptide binding; P83916; AID 540317; actives 0.56% (n = 390,000); Potency, µM (highest dose often 114 µM), without a hit: at the top dose activity change, negative = inhibition, hits mostly inhibitors; further: nearly all actives have a fitted effect of over 70% in size
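AlphaScreen: HP1-beta (50 nM) preformed 30 min with biotin-H3(1-18)K9me3 peptide (50 nM) in PBS pH 7.4, 0.01% Tween-20. Compound added for 30 min at RT, then streptavidin donor/nickel chelate acceptor beads (10 ug/mL) for 30 min.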
Sfp inh – inhibitors of Bacillus subtilis Sfp phosphopantetheinyl transferase; Q9F4F7; Biochemical Sfp PPTase activity, qHTS; Potency, µM, without a hit: largest response in the series, negative = inhibition, hits mostly inhibitors; actives 3.5% (n = 310,000);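 further: the enzyme is Sfp with the accession as filed and its product quenches rhodamine fluorescence; 0% = enzyme reaction without inhibitor and -100% = no enzyme wells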
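Reaction rates are the 30-min fluorescence difference (ex 525, em 598 nm) in wells containing 15 nM Sfp, 5 uM rhodamine-CoA and 12.5 uM BHQ-2-YbbR at pH 7.6 with 10 mM MgCl2.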
G9a block – G9a (human) methyltransferase inhibition; Potency, µM (titrated, usually from 102 µM), for inactives: at the highest dose activity, negative = inhibition, most hits filed as inhibitors; G9a H3K9 monomethylation, AlphaScreen, 2 h; actives 8.8% (n = 350,000); Q96KQ7; further: on the % scale 0 is the no-effect control and ±100 the full control effect; nearly all actives have a fitted effect of over 75% in size
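G9a (20 nM) was preincubated 15 min with compound, then reacted 2 h at room temperature with 500 nM biotin-H3K9 peptide and 20 µM SAM. Monomethyl-H3K9 detected by AlphaScreen using anti-H3K9me1 antibody.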
BAZ2B inh – blocks human BAZ2B | Q9UIF8 | AlphaScreen BAZ2B-H3K14Ac peptide displacement | Potency, µM (titrated, usually from 114 µM), for inactives: at the highest dose activity change, negative = inhibition, most hits filed as inhibitors | actives 4.4% (n = 360,000); further: on the % scale 0 is the no-effect control and ±100 the full control effect; nearly all actives have a fitted effect of over 60% in size
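Multi-concentration screen (max 110 uM) measuring displacement of acetylated histone H3 peptide from BAZ2B by AlphaScreen, using 50 nM protein, 50 nM peptide and 10 ug/mL streptavidin donor plus Ni-chelate acceptor beads.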
L3MBTL1 block – L3MBTL1 (human) inhibition; Q9Y468; AlphaScreen L3MBTL1–H3K9me1 peptide binding; Potency, µM (highest dose often 57.1 µM), for the others: at the highest dose activity, negative = inhibition, actives largely listed as inhibitors; actives 0.66% (n = 230,000); further: on the % scale 0 is the no-effect control and ±100 the full control effect; nearly all actives have a fitted effect of over 60% in size
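Read-out is AlphaScreen signal from streptavidin donor and nickel chelate acceptor beads (10 ug/mL final each) bridging L3MBTL1 (50 nM) and biotinylated K9-monomethylated H3(1-15) peptide (75 nM), after 30 min compound exposure at room temperature.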
* = called active by the depositor; ? = inconclusive; · = no result shown; ! = not confirmed by another sample; [ ] = another dose, or the depositor's remark. Rows were chosen to be rich in hits. Some 12% of all compounds tested hit in one or more screens of this group. The call rests on the fitted dose curve; in most records, active means well fitted curve in the direction sought with a large enough effect; inconclusive means small, poorly fitted or top-dose-only effect, or another doubt; inactive means no such curve, though single readings can be large; an effect the other way counts as inactive or inconclusive. Potency means the concentration at half of the fitted maximal effect.

SMILES	JMJD2A Tudor inh	HP1b binding inh	Sfp inh	G9a block	BAZ2B inh	L3MBTL1 block
Cc1ccc(N2CCN(c3ccc(C)cc3)C2c2cccnc2)cc1	39.8µM*	?	-3.9%	-20.1%[12.7 µM]	35.5µM*	·
Cc1ccc(NC(=O)Cn2cc3c(n2)CCCC3)c(Cl)c1	1.7%	35.4%	·	8.6%[59 µM]	2.6%	·
COc1ccc(-c2nnc(NC(=O)C3CCCN3S(=O)(=O)c3cccs3)o2)cc1 (stereo unspecified)	?	23.6%	·	-0.5%	50.1µM*	-15.8%
COc1ccc(Oc2ncc3ncc(=O)n(Cc4cccc(OC)c4)c3n2)cc1	·	·	-0.6%	-3.1%[12.7 µM]	·	·
CCC(=O)Nc1ccc(NCc2ccc(-c3ccccc3)cc2)cc1	?	4.3%	-5.4%	25.1µM*	-26.8%	-2.2%
CCOc1ccc(NCc2nc3ccccc3n2CCOc2ccc(C)cc2)cc1	11.2µM*	?	·	14.1µM*	12.6µM*	·
CCS(=O)(=O)N1CCCC(C(=O)NCCOC)C1 (stereo unspecified)	-19.0%	22.0%	·	10.2%[59 µM]	8.6%	·
CCc1ccc(OCCCCCn2ccnc2)cc1	2.51µM*	56.2µM*	-24.3%	10µM*	50.1µM*	-6.7%
O=C1OC(c2cccs2)=N/C1=C\c1ccc(-c2cccc(Cl)c2)o1	-29.1%	7.6%	79.4µM*	35.5µM*	?	-9.6%
CCN(c1ccccc1)S(=O)(=O)c1ccc(C(=O)N(CCCN(C)C)c2nc3cc4c(cc3s2)OCO4)cc1	39.8µM*	?	?	39.8µM*	-37.0%	·
CCOc1cc(CNCCc2ccc(S(N)(=O)=O)cc2)cc(Cl)c1OCc1ccccc1	-34.5%	38.2%	3.55µM*	-47.4%	?	-0.5%
O=C1CSC(c2ccncc2)N1Cc1ccco1 (stereo unspecified)	-17.3%	13.5%	56.2µM*	-33.6%[59 µM]	-7.7%	2.9%
CCCOC(=O)c1c(N)sc(C(=O)OCC)c1C	-8.0%	8.9%	-10.0%	2.8%[59 µM]	10.2%	6.5%
CCn1c2ccccc2c2cc(CN3CCN(Cc4ccccc4Cl)CC3)ccc21	7.08µM*	?	·	3.55µM*	50.1µM*	·
N#CC1=C(N)NC(=S)C(C(N)=O)C1c1ccc(Cl)cc1Cl (stereo unspecified)	?	2.5%	8.91µM*	?	-29.5%	4.6%
C/C(O)=C\c1nc2ccccc2oc1=O	-13.0%[11.4 µM]	-12.7%	?	?	-7.4%	-1.2%
CC(C)NC(=O)/C(=C/c1ccco1)c1ccccc1	-9.1%	9.7%	-45.7%	·	-7.5%	1.0%
O=C(O)CCCC(=O)Nc1ccccc1Oc1ccccc1	11.7%	19.5%	14.4%	0.3%	7.9%	9.7%
CC1CCCCC1NC(=O)c1cccc(S(=O)(=O)N2CCN(C)CC2)c1 (stereo unspecified)	-19.3%	7.3%	·	44.7µM*	-6.0%	-1.2%
Cc1cccc(NC(=O)CSc2ncnc3nc[nH]c23)c1C	-29.8%	33.1%	17.1%	44.7µM*	-34.0%	-0.8%
COc1cc(OC)c([C@@H]2O[C@H](CO)[C@@H](O)[C@H](O)[C@H]2O)c(OC)c1	·	·	5.6%	·	·	·
COC(=O)c1ccc(Cl)cc1NC(=O)N1CC2CCCN2c2ccccc21 (stereo unspecified)	?	3.2%	·	8.91µM*	?	·
COc1ccccc1Nc1nc(-c2sc(NC(=O)c3ccco3)nc2C)cs1	-25.0%	-7.8%	7.0%	?	-32.9%	-1.0%
O=C(Nc1ccc2nn(-c3ccc(F)cc3)nc2c1)c1cccc2c(Cl)cccc12	-7.1%	21.6%	·	-18.8%[59 µM]	-15.4%	·
CO[C@H]1COC(=O)[C@@H](C)COC(=O)[C@@H](Cc2ccccc2)NC(=O)C/C=C\[C@H]1C	·	·	5.0%	·	·	·
SMILES	JMJD2A Tudor inh	HP1b binding inh	Sfp inh	G9a block	BAZ2B inh	L3MBTL1 block
CCOc1ccc(CN2CCNC(=O)C2CC(=O)N(C)Cc2nonc2C)cc1 (stereo unspecified)	-5.8%	53.2%	5.7%	50.1µM*	-32.9%	·
NC(=S)N/N=C/c1ccc(-c2ccc(SC(F)F)cc2)o1	-24.8%	14.1%	?	·	-8.2%	28.2%
CC(=O)N1CCc2cc([N+](=O)[O-])ccc21	-5.6%	24.8%	·	·	·	·
Cc1[nH]c2ccccc2c1/C=N/NC(=O)c1cccc([N+](=O)[O-])c1	-0.8%[11.4 µM]	-10.5%	-1.5%	-44.7%	-24.7%	2.1%
CC(=O)c1ccc(N2CCOCC2)cc1O	·	·	17.5%	·	·	·
CCCOc1cccc(C2c3c(oc4ccc(F)cc4c3=O)C(=O)N2c2nc(C)c(C(C)=O)s2)c1 (stereo unspecified)	-9.6%	14.9%	·	-3.9%[59 µM]	-4.1%	·
CCOC(=O)c1ccc(NC(=O)CC2C(=O)N(c3ccc(F)cc3)C(=O)N2Cc2cccnc2)cc1 (stereo unspecified)	-11.7%	25.9%	·	-32.5%[59 µM]	-8.7%	·
COc1ccc(/C=N/Nc2cc(C)nc3ccc(OC)cc23)c(OC)c1	?	-14.7%	50.1µM*	44.7µM*	-36.4%	2.5%
COc1ccc(NC2CCCN(C(=O)c3cc4ncccn4n3)C2)cc1 (stereo unspecified)	-20.0%	-3.1%	-3.5%	35.5µM*	-12.8%	·
COc1cc(C2OC(=O)c3c2ccc(OC)c3OC)ccc1O (stereo unspecified)	·	·	·	-3.8%[12.7 µM]	-3.2%	-0.5%
CCOc1cccc(OCCOCCNC(C)(C)C)c1	22.4µM*	-51.0%	-25.4%	14.1µM*	44.7µM*	5.7%
Cc1ccc2oc(=O)c(/C=C(\O)c3ccccc3)nc2c1	-22.6%	60.6%	?	7.94µM*	-32.1%	·
CCN1CCN(c2nc(-c3cccnc3)nc3ccccc23)CC1	89.1µM*	4.9%	10.8%	?	-33.6%	1.3%[11.4 µM]
CCS(=O)(=O)c1ccc2oc(=O)c(/C=C(\O)c3ccc(Cl)cc3)nc2c1	-17.5%	23.6%	-5.0%	-36.0%	?	-27.7%
CC(C)c1ccc(NC(=O)c2cn(C3CCCCC3)c(=O)c3c2c2ccccc2n3C)cc1	-21.2%	21.7%	·	-1.1%[59 µM]	-1.9%	·
CCc1ccccc1NC(=O)CSc1ncc2c(n1)-c1ccccc1N(C)S2(=O)=O	-7.8%	60.8%	·	8.0%[59 µM]	31.6%	·
COCCNC(=O)c1c[nH]n2c(=O)cc(C3CCN(C(=O)OC(C)(C)C)CC3)nc12	-7.8%	25.0%	14.6%	56.2µM*	-20.7%	·

Compound activity deposited in PubChem BioAssay by National Center for Advancing Translational Sciences (NCATS).
